Experimental data published in PubChem BioAssay (NCATS).
Records with an inconclusive call do not appear. Calls of active or inactive are those of the source. The call rests on the fitted dose curve; in most records, active means well fitted inhibition curve with a large enough effect; inconclusive means small, poorly fitted or top-dose-only effect; inactive means flat fitted curve, though single readings scatter.

Assays:
Assay in all cases: Cytotoxic Profiling of Annotated Libraries Using Quantitative High-Throughput Screening (AID 1296008); further: nearly all actives have a fitted effect of over 60% in size
Conditions in all cases: Five cell lines viability, CellTiter-Glo ATP luminescence, 48-72 h; max response: stronger effect = lower value
[1] = system: CRL-7250
How it was run: (§1)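 Compounds were pin-transferred onto cells and incubated 48 or 72 hr at 37 degree Celsius, 95% humidity. CellTiter-Glo was added, plates sat 10 min at room temperature, then ATP-coupled luminescence was imaged as the viability read-out.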

[2] = system: HEK293
How it was run: as §1

[3] = system: HaCat
How it was run: as §1

[4] = system: KB-3-1
How it was run: as §1

[5] = system: NIH3T3
How it was run: as §1

Measured: max response
On the % scale 0 is the no-effect control and ±100 the full control effect.

CC1=C2CC(C)(C)CC2C(O)C2=C(C1)C(=O)OC2O (stereo not given)
inactive: [1] | [2] 4.01% | [3] | [4] | [5] -6.57%

CC(=O)/C=C/C1(O)C(C)(C)CC(O)CC1(C)O (stereo not given)
inactive: [1] -6.38% | [2] -4.83% | [3] | [4] | [5]

C[C@@H]1[C@H]2[C@H](O[C@@H]3O[C@H](CO)[C@@H](O)[C@H](O)[C@H]3O)OC=C(C(=O)O)[C@H]2C[C@@H]1OC(=O)/C=C/c1ccc(O)cc1
inactive: [1] -1.73% | [2] | [3] -1.65% | [4] 7.88% | [5] 1.42%

CC1(C)O[C@H]2CC(=O)OC[C@@]23C1=C(O)C(=O)[C@]1(C)C3CC[C@@]2(C)[C@H](c3ccoc3)OC(=O)[C@H]3O[C@]321 (stereo not given in full)
inactive: [1] | [2] 1.52% | [3] | [4] | [5]

C/C=C1/C[N+](C)([O-])C2Cc3c([nH]c4ccccc34)C(=O)CC1C2C(=O)OC (stereo not given)
inactive: [1] -5.18% | [2] -0.509% | [3] | [4] 8.09% | [5] -1.66%

CC(=O)O[C@@H]1C(=O)C(C)=C(CCC(C)CC(=O)O)[C@@]2(C)CCCC(C)(C)C12 (stereo not given in full)
inactive: [1] | [2] 0.534% | [3] -6.8% | [4] -5.14% | [5]

CCNC(=O)OC1CCN(c2nncc3cc(OC)c(OC)cc23)CC1
inactive: [1] -1.25% | [2] 2.54% | [3] -16.1% | [4] | [5]

CC1(C)CC[C@]2(C(=O)O)CC[C@]3(C)C(=CCC4[C@@]5(C)C[C@@H](O)[C@H](O)[C@@](C)(CO)C5[C@H](O)C[C@]43C)[C@@H]2C1 (stereo not given in full)
inactive: [1] | [2] -6.35% | [3] | [4] | [5] 0.343%
